Inconclusive results are not listed. Calls of active or inactive are those of the source. How the source made its calls, unless noted: active means hit-call score of the fitted dose curve at least 0.9, where 1 is the maximum; inactive means score below 0.9.
What was measured:
[1] = target: Oxysterols receptor LXR-alpha (Homo sapiens) (UniProt Q13133); experiment: ATG_LXRa_TRANS: Attagene TRANS-FACTORIAL HepG2 Assay for human Liver X Receptor alpha (LXRa) (AID 2282980; active means hit-call score of the fitted dose curve at least 0.9, where 1 is the maximum); conditions: HepG2 Attagene TRANS reporter, LXRa transactivation
How it was run: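 Chemical-induced reporter mRNA measured by RT-PCR with fluorescent labelling and capillary electrophoresis after 24 h dosing of transiently transfected HepG2 cells expressing exogenous NR-Gal4 chimeras; increases scored against DMSO baseline.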

[2] = target: Oxysterols receptor LXR-beta (Homo sapiens) (UniProt P55055); experiment: ATG_LXRb_TRANS: Attagene TRANS-FACTORIAL HepG2 Assay for human Liver X Receptor beta (LXRb) (AID 2282981; active means hit-call score of the fitted dose curve at least 0.9, where 1 is the maximum); conditions: HepG2 Attagene TRANS GAL4-LXRb reporter, mRNA
How it was run: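 Cells: HepG2, transiently transfected with GAL4-UAS reporter units plus LXRb-Gal4 fusion. Treatment: 24 h. Detection: reporter mRNA by RT-PCR, 6-FAM labelling, HpaI digestion, capillary electrophoresis.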

[3] = ATG_M_06_TRANS: Attagene TRANS-FACTORIAL HepG2 Assay for M06 Transcription Factor (Internal Marker) (AID 2282983; active means hit-call score of the fitted dose curve at least 0.9, where 1 is the maximum;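 on AC50: potency for rise in reporter mRNA above DMSO baseline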); conditions: HepG2 Attagene TRANS M06 internal marker reporter
How it was run: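 Cells: HepG2, transient multi-reporter transfection. Exposure: 24 h. Detection: RT-PCR, 6-FAM labelling, HpaI digestion (2 h, 37 °C), capillary electrophoresis. Baseline: DMSO.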

[4] = target: Transcriptional activator Myb (Homo sapiens) (UniProt P10242); experiment: ATG_Myb_CIS: Attagene CIS-FACTORIAL HepG2 Assay for human Myeloblastosis (Myb) Proto-Oncogene Transcription Factor (AID 2282986); conditions: HepG2 Attagene CIS-FACTORIAL Myb reporter transcription; actives raise or lower the signal
How it was run: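 Endogenous transcription factor activity at a Myb-responsive cis element is reported in human liver HepG2 cells after 24 h chemical treatment. Reporter mRNA is detected by RT-PCR and capillary electrophoresis fluorescence, with DMSO as baseline.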

[5] = target: Nuclear respiratory factor 1 (Homo sapiens) (UniProt Q16656); experiment: ATG_NRF1_CIS: Attagene CIS-FACTORIAL HepG2 Assay for human Nuclear Respiratory Factor 1 (NRF1) Orphan Gene (AID 2282987); conditions: HepG2 NRF1 cis-element reporter, Attagene multiplex; actives raise or lower the signal
How it was run: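 Human hepatoma HepG2 cells carrying transfected promoter-regulated reporter units were incubated with test chemicals for 24 h. Reporter transcripts were measured by RT-PCR plus capillary electrophoresis, and endpoints derived by bidirectional fitting with DMSO as baseline.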

[6] = ATG_NFI_CIS: Attagene CIS-FACTORIAL HepG2 Assay for human Nuclear Factor I (NFI) (AID 2282989); conditions: HepG2 cis-regulatory reporter, NFI response element transcription; actives raise or lower the signal
How it was run: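 Transient MRTU transfection of HepG2 → 24 h chemical dosing → total RNA, oligo(dT) RT → PCR, 6-FAM primer extension, HpaI cut → capillary electrophoresis. Endpoint fitted bidirectionally relative to DMSO.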

[7] = target: Myc proto-oncogene protein (Homo sapiens) (UniProt P01106); experiment: ATG_Myc_CIS: Attagene CIS-FACTORIAL HepG2 Assay for human Myelocytomatosis (Myc) Proto-Oncogene Transcription Factor (AID 2282990); conditions: HepG2, Attagene cis-reporter transcription factor activity; actives raise or lower the signal
How it was run: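 Cells of the HepG2 human liver line bear multiple cis-driven reporter transcription units. Reporter mRNA after 24 h exposure is reverse-transcribed, amplified, labelled and resolved by capillary electrophoresis, with gain- or loss-of-signal fitting relative to DMSO.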

[8] = ATG_NF_kB_CIS: Attagene CIS-FACTORIAL HepG2 Assay for human Nuclear Factor Kappa B (NF-kB) (AID 2282991); conditions: HepG2 Attagene cis-factorial NF-kB reporter mRNA; actives raise or lower the signal
How it was run: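 Multiplexed cis-reporter assay in transiently transfected HepG2. 24 h treatment; RNA isolated, RT-PCR, labelled fragments resolved by CE. DMSO baseline.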

[9] = ATG_NRF2_ARE_CIS: Attagene CIS-FACTORIAL HepG2 Assay for human Nuclear Factor Erythroid 2 Related Factor 2 (NFR2) response to Antioxidant Response Elements (ARE) (AID 2282992); conditions: HepG2 Attagene ARE/NRF2 reporter, transcription factor activity; actives raise or lower the signal;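 on AC50: reporter mRNA level measured by RT-PCR and capillary electrophoresis fluorescence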
How it was run: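 Transient MRTU transfection of HepG2; 24 h compound exposure; TriZol RNA, RT with oligo(dT), PCR, 6-FAM primer extension, HpaI cut, CE. Bidirectional fit vs DMSO.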

[10] = ATG_Oct_MLP_CIS: Attagene CIS-FACTORIAL HepG2 Assay for human Octamer-Binding Transcription Factor (Oct) (AID 2282993); conditions: HepG2 Attagene cis-factorial Oct reporter, mRNA; actives raise or lower the signal
How it was run: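 Transient MRTU transfection of HepG2 → 24 h compound treatment → RNA isolation, reverse transcription, PCR → 6-FAM primer extension, HpaI digest → capillary electrophoresis. Activity fitted both directions against DMSO.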

[11] = target: Cellular tumor antigen p53 (Homo sapiens) (UniProt P04637); experiment: ATG_p53_CIS: Attagene CIS-FACTORIAL HepG2 Assay for human p53 Transcription Factor (AID 2282994); conditions: HepG2 p53 cis-element reporter, Attagene mRNA; actives raise or lower the signal
How it was run: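 HepG2, transient MRTU transfection (cis promoter elements, endogenous TFs); 24 h dosing; RNA isolation, RT-PCR, 6-FAM primer extension, HpaI digest, CE fluorescence; bidirectional fit vs DMSO.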

[12] = target: Hepatocyte nuclear factor 4-alpha (Homo sapiens) (UniProt P41235); experiment: ATG_HNF4a_TRANS: Attagene TRANS-FACTORIAL HepG2 Assay for human Hepatocyte Nuclear Factor 4 alpha (HNF4a) (AID 2282982; active means hit-call score of the fitted dose curve at least 0.9, where 1 is the maximum); conditions: HepG2 HNF4a transactivation reporter, mRNA readout
How it was run: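 Transfected HepG2 reporter cells are dosed for 24 h; reporter RNA is reverse-transcribed, amplified, fluorescently labelled and HpaI-digested before CE sizing. Positive-direction fit against DMSO.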

[13] = ATG_M_32_TRANS: Attagene TRANS-FACTORIAL HepG2 Assay for M32 Transcription Factor (Internal Marker) (AID 2282984; active means hit-call score of the fitted dose curve at least 0.9, where 1 is the maximum;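 further: transcript level of a background control reporter unit measured by RT-PCR and capillary electrophoresis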); conditions: HepG2 Attagene TRANS M32 internal marker reporter
How it was run: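 Using transiently transfected HepG2 cells exposed to test chemicals for 24 h, reporter transcripts are converted to labelled cDNA fragments and quantified by capillary electrophoresis. DMSO defines the activity baseline.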

[14] = target: Nuclear receptor subfamily 4 group A member 2 (Homo sapiens) (UniProt P43354); experiment: ATG_NURR1_TRANS: Attagene TRANS-FACTORIAL HepG2 Assay for human Nuclear Receptor Related Protein 1 (NURR1) (AID 2282985; active means hit-call score of the fitted dose curve at least 0.9, where 1 is the maximum); conditions: HepG2 Attagene TRANS reporter, mRNA readout
How it was run: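 Cells: HepG2, transiently transfected. Exposure: 24 h. Detection: fluorescence of labelled RT-PCR products separated by capillary electrophoresis; upward fit versus DMSO.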

[15] = BSK_3C_TissueFactor: BioMAP Diversity Plus: 3C Assay for Tissue Factor Biomarker Activity (AID 2282997); conditions: BioMAP 3C HUVEC, tissue factor biomarker readout; actives raise or lower the signal
How it was run: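 Dosing of human umbilical vein endothelial cells preceded a 24 h incubation. Tissue Factor was then read by ELISA, with increases and decreases both scored relative to DMSO controls.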

[16] = BSK_3C_uPAR: BioMAP Diversity Plus: 3C Assay for Urokinase-type plasminogen activator receptor (uPAR) Biomarker Activity (AID 2282998); conditions: BioMAP 3C HUVEC, uPAR biomarker ELISA; actives raise or lower the signal
How it was run: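 ELISA readout of uPAR on human vascular endothelium (umbilical vein primary cells), taken 24 h after chemical dosing. Increases and decreases are both fitted relative to DMSO vehicle.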

[17] = BSK_3C_VCAM1: BioMAP Diversity Plus: 3C Assay for Vascular cell adhesion molecule 1 (VCAM1) Biomarker Activity (AID 2282999); conditions: BioMAP 3C HUVEC, VCAM1 ELISA, cytokine-stimulated; actives raise or lower the signal
How it was run: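 Endothelial cells from human umbilical vein are treated with test chemical. At 24 h, VCAM-1 is measured by ELISA, and responses in either direction are fitted relative to DMSO.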

[18] = BSK_4H_Eotaxin3: BioMAP Diversity Plus: 4H Assay for Eotaxin 3 Biomarker Activity (AID 2283000); conditions: primary human endothelial cells (HUVEC); actives raise or lower the signal;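 further: CCL26 protein level quantified by ELISA in parallel with SRB cytotoxicity check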
How it was run: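 Human umbilical vein endothelial cells (BSK_4H system) dosed with test chemical; Eotaxin-3 (CCL26) measured by ELISA 24 h after dosing. Bidirectional curve fitting relative to DMSO negative control as baseline.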

Measured: AC50

Oxysterols receptor LXR-alpha (Homo sapiens), sequence (Q13133 whole entry, looked up, the tested form may be a part): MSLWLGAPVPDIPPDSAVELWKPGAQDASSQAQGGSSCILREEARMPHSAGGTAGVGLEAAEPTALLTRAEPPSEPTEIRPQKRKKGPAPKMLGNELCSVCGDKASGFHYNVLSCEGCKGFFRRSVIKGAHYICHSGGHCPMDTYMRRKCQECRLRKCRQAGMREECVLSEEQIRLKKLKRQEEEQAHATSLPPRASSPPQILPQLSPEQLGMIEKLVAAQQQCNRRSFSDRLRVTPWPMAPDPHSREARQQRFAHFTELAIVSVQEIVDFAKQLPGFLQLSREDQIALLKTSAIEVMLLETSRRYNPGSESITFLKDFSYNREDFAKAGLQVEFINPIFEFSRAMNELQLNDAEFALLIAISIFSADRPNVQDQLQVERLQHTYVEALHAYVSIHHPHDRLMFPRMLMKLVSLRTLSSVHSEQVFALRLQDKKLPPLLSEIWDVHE
Transcriptional activator Myb (Homo sapiens), sequence (P10242 whole entry, looked up): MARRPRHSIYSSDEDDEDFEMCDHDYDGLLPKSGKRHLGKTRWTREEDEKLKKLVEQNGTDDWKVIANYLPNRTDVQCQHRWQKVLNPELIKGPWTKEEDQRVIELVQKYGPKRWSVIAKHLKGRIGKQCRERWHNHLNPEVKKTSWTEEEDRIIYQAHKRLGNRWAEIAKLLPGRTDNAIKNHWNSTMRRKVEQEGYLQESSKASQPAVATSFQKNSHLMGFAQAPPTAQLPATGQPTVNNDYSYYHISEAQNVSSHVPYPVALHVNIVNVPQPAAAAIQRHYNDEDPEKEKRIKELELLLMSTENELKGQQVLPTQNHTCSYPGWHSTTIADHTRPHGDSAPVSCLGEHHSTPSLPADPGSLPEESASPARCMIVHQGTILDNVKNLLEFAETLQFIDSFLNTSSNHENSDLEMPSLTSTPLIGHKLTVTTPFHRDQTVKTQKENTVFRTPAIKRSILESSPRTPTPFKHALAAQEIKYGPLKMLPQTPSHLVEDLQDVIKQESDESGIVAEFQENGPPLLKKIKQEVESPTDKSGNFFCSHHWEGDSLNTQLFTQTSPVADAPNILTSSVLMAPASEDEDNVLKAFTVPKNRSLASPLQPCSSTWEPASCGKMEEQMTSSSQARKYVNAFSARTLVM
Hepatocyte nuclear factor 4-alpha (Homo sapiens), sequence (P41235 whole entry, looked up): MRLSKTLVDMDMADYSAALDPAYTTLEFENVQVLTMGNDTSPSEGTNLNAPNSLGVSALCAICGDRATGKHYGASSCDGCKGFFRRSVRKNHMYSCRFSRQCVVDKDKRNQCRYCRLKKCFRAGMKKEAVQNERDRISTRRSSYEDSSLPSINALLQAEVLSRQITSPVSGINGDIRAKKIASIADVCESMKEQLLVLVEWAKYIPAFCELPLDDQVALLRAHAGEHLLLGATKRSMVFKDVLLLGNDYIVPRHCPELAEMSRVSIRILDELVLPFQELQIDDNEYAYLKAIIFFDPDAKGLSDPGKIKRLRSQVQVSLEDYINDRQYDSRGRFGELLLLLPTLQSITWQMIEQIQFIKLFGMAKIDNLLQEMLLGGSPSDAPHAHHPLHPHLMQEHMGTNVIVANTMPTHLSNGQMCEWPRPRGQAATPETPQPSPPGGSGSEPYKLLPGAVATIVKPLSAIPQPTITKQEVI
Myc proto-oncogene protein (Homo sapiens), sequence (P01106 whole entry, looked up): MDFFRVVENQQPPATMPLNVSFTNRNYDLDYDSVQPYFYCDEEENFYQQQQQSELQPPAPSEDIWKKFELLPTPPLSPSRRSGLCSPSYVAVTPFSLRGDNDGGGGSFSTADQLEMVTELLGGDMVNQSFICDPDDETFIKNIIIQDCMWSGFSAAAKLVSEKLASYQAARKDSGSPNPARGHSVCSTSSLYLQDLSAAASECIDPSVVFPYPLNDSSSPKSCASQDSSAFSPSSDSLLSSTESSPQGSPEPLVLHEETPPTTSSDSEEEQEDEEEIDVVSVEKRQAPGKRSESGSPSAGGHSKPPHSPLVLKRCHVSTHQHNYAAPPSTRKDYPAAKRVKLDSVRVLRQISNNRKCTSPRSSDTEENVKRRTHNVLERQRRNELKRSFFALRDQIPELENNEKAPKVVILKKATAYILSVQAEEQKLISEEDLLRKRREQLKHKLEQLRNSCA
Nuclear respiratory factor 1 (Homo sapiens), sequence (Q16656 whole entry, looked up): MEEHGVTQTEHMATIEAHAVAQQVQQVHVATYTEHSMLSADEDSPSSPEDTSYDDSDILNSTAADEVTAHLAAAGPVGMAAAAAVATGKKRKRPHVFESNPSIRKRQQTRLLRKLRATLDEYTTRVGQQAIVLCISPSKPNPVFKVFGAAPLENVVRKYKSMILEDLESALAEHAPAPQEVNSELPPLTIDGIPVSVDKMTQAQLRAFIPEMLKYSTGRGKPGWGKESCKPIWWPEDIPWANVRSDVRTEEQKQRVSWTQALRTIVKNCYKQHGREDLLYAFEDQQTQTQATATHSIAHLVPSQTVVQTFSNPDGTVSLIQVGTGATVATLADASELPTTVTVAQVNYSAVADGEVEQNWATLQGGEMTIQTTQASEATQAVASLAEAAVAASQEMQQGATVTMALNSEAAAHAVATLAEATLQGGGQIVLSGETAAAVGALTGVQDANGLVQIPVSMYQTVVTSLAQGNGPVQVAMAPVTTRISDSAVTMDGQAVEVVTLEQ
Oxysterols receptor LXR-beta (Homo sapiens), sequence (P55055 whole entry, looked up, the tested form may be a part): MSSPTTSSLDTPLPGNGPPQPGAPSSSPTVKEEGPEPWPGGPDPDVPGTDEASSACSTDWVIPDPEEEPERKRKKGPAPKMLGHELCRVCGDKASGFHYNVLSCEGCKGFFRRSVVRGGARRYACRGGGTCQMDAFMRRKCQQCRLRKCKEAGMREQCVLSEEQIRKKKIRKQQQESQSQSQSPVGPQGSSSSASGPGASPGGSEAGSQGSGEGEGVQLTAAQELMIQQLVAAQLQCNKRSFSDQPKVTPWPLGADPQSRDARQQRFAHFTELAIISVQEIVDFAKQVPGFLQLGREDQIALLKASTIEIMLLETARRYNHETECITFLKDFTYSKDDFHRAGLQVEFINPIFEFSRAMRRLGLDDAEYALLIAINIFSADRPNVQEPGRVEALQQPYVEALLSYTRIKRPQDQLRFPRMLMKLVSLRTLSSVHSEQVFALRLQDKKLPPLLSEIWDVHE
Cellular tumor antigen p53 (Homo sapiens), sequence (P04637 whole entry, looked up): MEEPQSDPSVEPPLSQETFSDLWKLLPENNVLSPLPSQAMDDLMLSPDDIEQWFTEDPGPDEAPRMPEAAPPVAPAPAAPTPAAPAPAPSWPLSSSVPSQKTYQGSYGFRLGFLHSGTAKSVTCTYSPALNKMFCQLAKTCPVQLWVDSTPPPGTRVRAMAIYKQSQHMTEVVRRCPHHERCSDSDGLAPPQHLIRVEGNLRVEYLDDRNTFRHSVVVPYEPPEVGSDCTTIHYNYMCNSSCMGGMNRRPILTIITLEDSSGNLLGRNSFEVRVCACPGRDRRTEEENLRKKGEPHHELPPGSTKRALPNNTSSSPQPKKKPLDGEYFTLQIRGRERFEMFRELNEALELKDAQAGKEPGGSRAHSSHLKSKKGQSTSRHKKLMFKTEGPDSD
Nuclear receptor subfamily 4 group A member 2 (Homo sapiens), sequence (P43354 whole entry, looked up): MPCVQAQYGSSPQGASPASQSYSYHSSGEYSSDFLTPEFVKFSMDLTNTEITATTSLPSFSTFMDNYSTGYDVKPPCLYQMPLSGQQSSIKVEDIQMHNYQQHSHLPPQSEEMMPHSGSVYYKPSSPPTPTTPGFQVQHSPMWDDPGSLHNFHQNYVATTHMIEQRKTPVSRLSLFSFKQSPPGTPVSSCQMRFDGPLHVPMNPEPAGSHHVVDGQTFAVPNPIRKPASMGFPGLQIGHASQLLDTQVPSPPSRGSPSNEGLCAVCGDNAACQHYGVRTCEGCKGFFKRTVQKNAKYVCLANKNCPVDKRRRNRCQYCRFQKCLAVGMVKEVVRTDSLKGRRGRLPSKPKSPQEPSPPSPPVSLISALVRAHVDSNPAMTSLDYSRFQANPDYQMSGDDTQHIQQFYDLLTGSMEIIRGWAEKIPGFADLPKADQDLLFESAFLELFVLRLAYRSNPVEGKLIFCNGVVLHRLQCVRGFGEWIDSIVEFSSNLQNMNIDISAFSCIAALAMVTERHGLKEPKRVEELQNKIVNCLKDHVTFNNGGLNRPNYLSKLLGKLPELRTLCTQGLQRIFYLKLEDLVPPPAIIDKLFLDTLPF

ON=C1CCCCC1
inactive: [1] | [2] | [3] | [4] | [5] | [6] | [7] | [8] | [9] | [10] | [11]

O=c1c(O)c(-c2ccc(O)cc2)oc2cc(O)cc(O)c12
active: [9] 8.93 µM
inactive: [1] | [2] | [12] | [3] | [13] | [4] | [6] | [7] | [8] | [10] | [11]

COC(=O)C=C(C)CCC=C(C)C
inactive: [1] | [12] | [3] | [13] | [4] | [5] | [6] | [7] | [10] | [11]

CCCCCCCCCCCCCCN(CCO)CCO
active: [3] 162 µM | [6] 17.2 µM | [9] 11.1 µM
inactive: [1] | [2] | [12] | [14] | [4] | [5] | [7] | [8] | [10] | [11]

CC(=O)OCCCc1ccccc1
inactive: [1] | [2] | [4] | [5] | [6] | [7] | [8] | [9] | [10] | [11]

CC(C)=CCCC(C)CC(=O)O (centres undefined)
inactive: [1] | [2] | [12] | [3] | [14] | [4] | [5] | [6] | [7] | [9] | [10]

C#CC(C)(O)CC(C)C (centres undefined)
inactive: [1] | [2] | [12] | [13] | [4] | [6] | [7] | [9] | [10] | [11]

O=CN1CCOCC1
inactive: [1] | [2] | [12] | [3] | [13] | [4] | [5] | [6] | [7] | [8] | [9] | [10] | [11] | [15] | [16] | [17] | [18]

O=C1OC[C@H](Cc2cccc(O)c2)[C@H]1Cc1cccc(O)c1
inactive: [1] | [2] | [12] | [3] | [14] | [4] | [5] | [6] | [7] | [8] | [9] | [10] | [11] | [15] | [16] | [17] | [18]

C=C(C#N)C(=O)OCC
inactive: [1] | [2] | [3] | [4] | [5] | [6] | [7] | [9] | [10]
active: [8] 100 µM | [11] 80 µM

OCCc1ccccc1
inactive: [1] | [2] | [12] | [3] | [4] | [5] | [6] | [7] | [9] | [10] | [11]

CC(O)C1CCCCC1 (centres undefined)
inactive: [1] | [2] | [3] | [13] | [4] | [5] | [6] | [7] | [9] | [10]

CN(c1nccc(=O)[nH]1)C1CCN(c2nc3ccccc3n2Cc2ccc(F)cc2)CC1
active: [16] 1.84 µM
inactive: [1] | [2] | [3] | [13] | [4] | [5] | [6] | [7] | [9] | [10] | [15] | [17] | [18]

CCCCC(CC)C(=O)OC(C)C (centres undefined)
inactive: [1] | [2] | [3] | [13] | [14] | [4] | [5] | [7] | [8] | [9] | [10] | [11]

NCCNc1cccc2ccccc12
active: [7] 168 µM | [10] 176 µM | [11] 50.9 µM
inactive: [1] | [2] | [12] | [3] | [13] | [5] | [8] | [9]

C=CC(=O)OCCCC
inactive: [1] | [2] | [4] | [5] | [6] | [7] | [9] | [10] | [11]
